Assay results published in the supplement of paper PMC10849652.
Targets with a hit are over-represented here; the source holds about 7,900 in all. About 0.6% of all pairs of compound and target were hits.

How the values were obtained:
Assay in all cases: log2 fold change, soluble protein after heating vs DMSO (PISA); higher = thermal stabilisation; K562 cells, 10 uM, 30 min; active = over 0.2 and 3.5 SD of the protein, either way, in both replicates (recomputed)
[1] = compound: CC1=C(C=C(C=C1)NC(=O)C2=CC(=CC=C2)C(C)(C)C#N)NC3=CC4=C(C=C3)N=CN(C4=O)C
In short: (§1)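 K562 cells (2×10^6 cells/mL) were treated with 10 μM compound for 30 min, and aliquots were heated for 3 min over 48°C-58°C. Pooled aliquots were extracted in PBS with 0.5% NP-40 at 4°C, and the supernatant after 21,000xg for 90 min was measured by TMTpro 16plex LC-MS/MS with channel sums equalised. Reported thermal stability, relative to control samples and from duplicates, is a log2 fold change.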

[2] = compound: CC1=C(C=C(C=C1)NC(=O)C2=CC(=CC=C2)N(C)C)NC(=O)C3=CC=C(C=C3)O
In short: as §1

[3] = compound: CC1=CC=C(C=C1)SC2=C3C=C(SC3=CN=C2)C(=O)N
In short: as §1

[4] = compound: CC1=NC(=CC=C1)C2=C(N=C(N2)C(C)(C)C)C3=CC4=NC=CN=C4C=C3
In short: as §1

Nexturastat A = compound: CCCCN(Cc1ccc(C(=O)NO)cc1)C(=O)Nc1ccccc1 [Nexturastat A]
In short: as §1

vemurafenib = compound: CCCS(=O)(=O)Nc1ccc(F)c(C(=O)c2c[nH]c3ncc(-c4ccc(Cl)cc4)cc23)c1F [vemurafenib]
In short: as §1

[5] = compound: CCCS(=O)(=O)Nc1ccc(F)c(C(=O)c2c[nH]c3ncc(Cl)cc23)c1F
In short: as §1

[6] = compound: CCCc1cc(C)[nH]c(=O)c1CNC(=O)c1cc(-c2ccnc(N3CCN(C)CC3)c2)cc2c1cnn2C(C)C
In short: as §1

givinostat = compound: CCN(CC)Cc1ccc2cc(COC(=O)Nc3ccc(C(=O)NO)cc3)ccc2c1 [givinostat]
In short: as §1

barasertib = compound: CCN(CCCOc1ccc2c(Nc3cc(CC(=O)Nc4cccc(F)c4)[nH]n3)ncnc2c1)CCOP(=O)(O)O [barasertib]
In short: as §1

[7] = compound: CC[C@@H]1C(=O)N(C)c2cnc(Nc3ccc(C(=O)NC4CCN(C)CC4)cc3OC)nc2N1C1CCCC1
In short: as §1

volasertib = compound: CC[C@@H]1C(=O)N(C)c2cnc(Nc3ccc(C(=O)N[C@H]4CC[C@H](N5CCN(CC6CC6)CC5)CC4)cc3OC)nc2N1C(C)C [volasertib]
In short: as §1

[8] = compound: CC[C@H](C)N1C=C(C2=C(C=C(C=C21)C3=CN=C(C=C3)N4CCNCC4)C(=O)NCC5=C(C=C(NC5=O)C)C)C
In short: as §1

epoxomicin = compound: CC[C@H](C)[C@@H](C(=O)N[C@@H]([C@@H](C)O)C(=O)N[C@@H](CC(C)C)C(=O)[C@]1(CO1)C)NC(=O)[C@H]([C@@H](C)CC)N(C)C(=O)C [epoxomicin]
In short: as §1

[9] = compound: CCn1c(C(=O)N(C2CC2)C2CC2)cc2c3c(ncn3C)c(Nc3cc(C)n(C)n3)nc21
In short: as §1

[10] = compound: CCn1cc(-c2ccnc3[nH]c(-c4cccc(CN(C)C)c4)cc23)c(-c2ccc(NC(=O)N(C)C)cc2)n1
In short: as §1

[11] = compound: CN(C)CC(=O)Nc1ccc2[nH]c(=O)c3ccccc3c2c1
In short: as §1

rosiglitazone = compound: CN(CCOC1=CC=C(C=C1)C[C@H]2C(=O)NC(=O)S2)C3=CC=CC=N3 (racemic) [rosiglitazone]
In short: as §1

[12] = compound: CN1C2=C(C3=C1C(=O)N(N=C3)CC4=CC(=CC=C4)N)SC(=C2)S(=O)C
In short: as §1

[13] = compound: CN1CCC(CNc2ccc3ncc(-c4cccc(OC(F)(F)F)c4)n3n2)CC1
In short: as §1

Measured: log2 fold change

PTRHD1 (UniProt Q6GMV3)
active: epoxomicin 0.415
inactive: [1] -0.051 | [2] -0.098 | [3] 0.017 | [4] 0.022 | Nexturastat A 0.074 | vemurafenib 0.059 | [5] -0.024 | [6] -0.024 | givinostat -0.008 | barasertib 0.034 | [7] 0.106 | volasertib 0.037 | [8] -0.028 | [9] 0.064 | [10] 0.086 | [11] -0.056 | rosiglitazone 0.048 | [12] 0.019 | [13] 0.078

PRKAR1B (UniProt P31321)
inactive: [1] 0.102 | [2] -0.019 | [3] 0.004 | [4] -0.057 | Nexturastat A 0.015 | vemurafenib 0.04 | [5] -0.038 | [6] 0.133 | givinostat -0.036 | barasertib -0.12 | [7] 0.024 | volasertib -0.054 | [8] -0.067 | epoxomicin -0.063 | [9] 0.119 | [10] 0.12 | [11] -0.001 | rosiglitazone 0.042 | [12] 0.127
active: [13] 0.43

POP1 (UniProt Q99575)
inactive: [1] 0.03 | [2] -0.001 | [3] 0.004 | [4] -0.02 | Nexturastat A -0.011 | vemurafenib -0.004 | [5] 0.021 | [6] 0.018 | givinostat -0.009 | barasertib -0.042 | [7] 0.069 | volasertib 0.092 | [8] 0.02 | epoxomicin -0.001 | [9] 0.006 | [10] 0.028 | [11] -0.019 | rosiglitazone -0.025 | [12] -0.009 | [13] 0.075

PMPCB (UniProt O75439)
Sequence of UniProt O75439 (O75439 whole entry, looked up): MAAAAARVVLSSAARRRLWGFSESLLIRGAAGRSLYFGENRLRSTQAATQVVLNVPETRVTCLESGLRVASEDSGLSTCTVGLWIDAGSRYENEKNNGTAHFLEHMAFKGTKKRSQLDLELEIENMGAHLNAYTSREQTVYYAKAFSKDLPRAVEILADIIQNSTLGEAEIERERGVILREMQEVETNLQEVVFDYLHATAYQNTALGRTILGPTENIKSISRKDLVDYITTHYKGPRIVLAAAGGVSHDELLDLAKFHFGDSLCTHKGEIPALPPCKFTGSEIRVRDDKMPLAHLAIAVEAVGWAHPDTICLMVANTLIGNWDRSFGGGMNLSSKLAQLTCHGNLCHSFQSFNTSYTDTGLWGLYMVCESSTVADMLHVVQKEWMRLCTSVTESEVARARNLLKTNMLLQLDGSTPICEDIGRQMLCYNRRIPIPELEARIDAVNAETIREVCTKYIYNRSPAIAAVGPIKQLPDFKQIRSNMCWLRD
inactive: [1] 0.012 | [2] -0.063 | [3] -0.009 | [4] 0.03 | Nexturastat A -0.07 | vemurafenib 0.06 | [5] -0.019 | [6] -0.015 | givinostat -0.042 | barasertib 0.01 | [7] 0.008 | volasertib 0.138 | [8] 0.038 | epoxomicin 0.022 | [9] -0.017 | [10] -0.125 | [11] 0.032 | rosiglitazone 0.002 | [12] -0.084 | [13] 0.098

PCGF2 (UniProt P35227)
Sequence of UniProt P35227 (P35227 whole entry, looked up): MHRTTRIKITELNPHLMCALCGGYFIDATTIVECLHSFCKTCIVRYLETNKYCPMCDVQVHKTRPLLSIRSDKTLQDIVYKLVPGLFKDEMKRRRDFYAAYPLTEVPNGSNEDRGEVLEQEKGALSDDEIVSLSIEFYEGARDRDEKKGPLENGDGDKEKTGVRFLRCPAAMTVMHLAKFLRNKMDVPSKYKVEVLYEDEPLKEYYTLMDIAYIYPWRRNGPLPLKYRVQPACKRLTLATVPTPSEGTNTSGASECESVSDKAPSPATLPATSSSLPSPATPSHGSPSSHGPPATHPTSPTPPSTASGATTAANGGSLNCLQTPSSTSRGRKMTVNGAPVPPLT
active: [13] -0.282
inactive: [1] -0.043 | [2] -0.058 | [3] -0.056 | [4] 0.033 | Nexturastat A -0.01 | vemurafenib 0 | [5] -0.033 | [6] 0.056 | givinostat 0.046 | barasertib 0.113 | [7] -0.131 | volasertib -0.089 | [8] 0.012 | epoxomicin -0.005 | [9] -0.054 | [10] -0.02 | [11] -0.03 | rosiglitazone 0.028 | [12] -0.071

PELP1 (UniProt Q8IZL8)
Sequence of UniProt Q8IZL8 (Q8IZL8 whole entry, looked up): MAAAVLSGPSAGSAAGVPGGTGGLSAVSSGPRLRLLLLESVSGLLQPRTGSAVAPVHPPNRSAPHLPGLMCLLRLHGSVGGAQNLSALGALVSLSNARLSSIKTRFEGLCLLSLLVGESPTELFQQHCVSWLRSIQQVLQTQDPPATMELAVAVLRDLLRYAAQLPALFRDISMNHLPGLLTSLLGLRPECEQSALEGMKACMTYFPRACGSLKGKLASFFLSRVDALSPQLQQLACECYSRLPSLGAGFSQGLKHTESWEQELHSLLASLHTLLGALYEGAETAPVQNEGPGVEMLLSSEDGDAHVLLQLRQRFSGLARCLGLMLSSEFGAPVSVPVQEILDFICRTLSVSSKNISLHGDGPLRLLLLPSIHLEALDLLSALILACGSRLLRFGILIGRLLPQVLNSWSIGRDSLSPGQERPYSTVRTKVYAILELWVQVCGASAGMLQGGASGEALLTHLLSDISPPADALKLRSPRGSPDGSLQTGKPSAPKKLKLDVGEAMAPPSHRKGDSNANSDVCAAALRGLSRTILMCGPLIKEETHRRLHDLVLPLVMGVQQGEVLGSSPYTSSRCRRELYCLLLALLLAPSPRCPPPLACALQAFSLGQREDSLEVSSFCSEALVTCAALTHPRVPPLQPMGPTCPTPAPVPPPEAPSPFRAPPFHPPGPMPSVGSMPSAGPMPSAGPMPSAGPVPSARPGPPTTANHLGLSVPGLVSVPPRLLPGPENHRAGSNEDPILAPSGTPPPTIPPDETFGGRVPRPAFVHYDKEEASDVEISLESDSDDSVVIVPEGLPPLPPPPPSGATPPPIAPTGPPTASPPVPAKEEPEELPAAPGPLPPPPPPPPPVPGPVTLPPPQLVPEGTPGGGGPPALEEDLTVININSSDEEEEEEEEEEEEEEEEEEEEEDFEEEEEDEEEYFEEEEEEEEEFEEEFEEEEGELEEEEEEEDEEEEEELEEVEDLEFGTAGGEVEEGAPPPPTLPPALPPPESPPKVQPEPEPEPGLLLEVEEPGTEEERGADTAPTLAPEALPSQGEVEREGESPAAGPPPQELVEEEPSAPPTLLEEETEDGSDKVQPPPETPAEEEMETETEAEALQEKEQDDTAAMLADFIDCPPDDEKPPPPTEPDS
inactive: [1] -0.048 | [2] 0.044 | [3] 0.034 | [4] -0.02 | Nexturastat A 0.15 | vemurafenib -0.01 | [5] -0.038 | [6] -0.006 | givinostat 0.039 | barasertib -0.085 | [7] 0.056 | volasertib 0.017 | [8] -0.002 | epoxomicin -0.004 | [9] -0.01 | [10] 0.047 | [11] -0.009 | rosiglitazone 0.017 | [12] 0.006 | [13] 0.021

PTGFRN (UniProt Q9P2B2)
inactive: [1] -0.044 | [2] -0.025 | [3] 0.006 | [4] -0.012 | Nexturastat A -0.021 | vemurafenib 0.013 | [5] -0.045 | [6] -0.03 | givinostat 0.007 | barasertib -0.043 | [7] 0.032 | volasertib 0.008 | [8] 0 | epoxomicin 0.014 | [9] 0.022 | [10] -0.049 | [11] -0.01 | rosiglitazone 0.025 | [12] -0.104 | [13] 0.181

PARN (UniProt O95453)
Sequence of UniProt O95453 (O95453 whole entry, looked up): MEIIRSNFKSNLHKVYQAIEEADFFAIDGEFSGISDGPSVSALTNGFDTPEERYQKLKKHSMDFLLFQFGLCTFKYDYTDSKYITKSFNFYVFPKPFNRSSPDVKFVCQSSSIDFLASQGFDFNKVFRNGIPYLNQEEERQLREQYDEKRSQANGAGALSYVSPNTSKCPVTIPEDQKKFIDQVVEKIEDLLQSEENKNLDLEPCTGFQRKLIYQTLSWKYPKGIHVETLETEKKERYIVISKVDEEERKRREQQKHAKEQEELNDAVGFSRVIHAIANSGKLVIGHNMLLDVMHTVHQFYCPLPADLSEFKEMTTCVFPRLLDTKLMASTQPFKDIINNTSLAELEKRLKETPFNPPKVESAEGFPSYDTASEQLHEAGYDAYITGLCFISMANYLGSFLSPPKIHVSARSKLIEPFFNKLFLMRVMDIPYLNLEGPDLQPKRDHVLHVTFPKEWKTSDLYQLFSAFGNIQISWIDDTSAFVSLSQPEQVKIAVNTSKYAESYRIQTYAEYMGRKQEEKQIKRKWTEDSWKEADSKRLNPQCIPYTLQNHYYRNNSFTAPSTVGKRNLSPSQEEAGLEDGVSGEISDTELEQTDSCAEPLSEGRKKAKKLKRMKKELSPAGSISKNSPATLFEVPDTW
active: volasertib -0.401
inactive: [1] -0.038 | [2] -0.004 | [3] 0.004 | [4] 0.013 | Nexturastat A -0.069 | vemurafenib 0 | [5] 0.043 | [6] -0.058 | givinostat 0.059 | barasertib 0.057 | [7] -0.146 | [8] 0.059 | epoxomicin 0.051 | [9] -0.021 | [10] -0.076 | [11] 0.017 | rosiglitazone 0.017 | [12] -0.057 | [13] -0.196

PTPMT1 (UniProt Q8WUK0)
inactive: [1] 0.043 | [2] -0.019 | [3] 0.025 | [4] 0.025 | Nexturastat A -0.114 | vemurafenib -0.047 | [5] 0.031 | [6] -0.029 | givinostat -0.029 | barasertib 0.041 | [7] -0.298 | volasertib -0.127 | [8] 0.002 | epoxomicin 0.088 | [9] 0.044 | [10] -0.051 | [11] 0.012 | rosiglitazone -0.012 | [12] -0.006
active: [13] -1.21

PHF5A (UniProt Q7RTV0)
Sequence of UniProt Q7RTV0 (Q7RTV0 whole entry, looked up): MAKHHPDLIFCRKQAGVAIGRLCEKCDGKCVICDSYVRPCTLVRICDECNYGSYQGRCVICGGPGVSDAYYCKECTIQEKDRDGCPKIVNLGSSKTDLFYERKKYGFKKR
inactive: [1] -0.019 | [2] -0.046 | [3] -0.023 | [4] -0.012 | Nexturastat A -0.017 | vemurafenib -0.075 | [5] -0.064 | [6] 0.021 | givinostat -0.075 | barasertib -0.032 | [7] 0.013 | volasertib 0.065 | [8] -0.061 | epoxomicin 0.051 | [9] 0.014 | [10] 0.087 | [11] -0.063 | rosiglitazone -0.062 | [12] -0.017 | [13] 0.017

PPP1R35 (UniProt Q8TAP8)
Sequence of UniProt Q8TAP8 (Q8TAP8 whole entry, looked up): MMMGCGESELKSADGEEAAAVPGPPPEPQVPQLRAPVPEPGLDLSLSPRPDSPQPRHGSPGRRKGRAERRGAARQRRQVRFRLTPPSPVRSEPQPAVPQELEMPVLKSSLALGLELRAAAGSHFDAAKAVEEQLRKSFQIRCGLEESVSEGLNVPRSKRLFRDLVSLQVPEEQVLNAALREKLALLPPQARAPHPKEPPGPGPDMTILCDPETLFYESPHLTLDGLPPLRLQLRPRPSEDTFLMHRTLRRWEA
inactive: [1] -0.011 | [2] 0.065 | [3] 0.025 | [4] 0.034 | Nexturastat A -0.009 | vemurafenib -0.049 | [5] 0.008 | [6] -0.027 | givinostat 0.112 | barasertib -0.074 | [7] 0.062 | volasertib 0.101 | [8] -0.062 | epoxomicin 0.062 | [9] 0.009 | [10] 0.007 | [11] -0.004 | rosiglitazone 0.035 | [12] 0.027 | [13] -0.032

PPP2R5E (UniProt Q16537)
Sequence of UniProt Q16537 (Q16537 whole entry, looked up): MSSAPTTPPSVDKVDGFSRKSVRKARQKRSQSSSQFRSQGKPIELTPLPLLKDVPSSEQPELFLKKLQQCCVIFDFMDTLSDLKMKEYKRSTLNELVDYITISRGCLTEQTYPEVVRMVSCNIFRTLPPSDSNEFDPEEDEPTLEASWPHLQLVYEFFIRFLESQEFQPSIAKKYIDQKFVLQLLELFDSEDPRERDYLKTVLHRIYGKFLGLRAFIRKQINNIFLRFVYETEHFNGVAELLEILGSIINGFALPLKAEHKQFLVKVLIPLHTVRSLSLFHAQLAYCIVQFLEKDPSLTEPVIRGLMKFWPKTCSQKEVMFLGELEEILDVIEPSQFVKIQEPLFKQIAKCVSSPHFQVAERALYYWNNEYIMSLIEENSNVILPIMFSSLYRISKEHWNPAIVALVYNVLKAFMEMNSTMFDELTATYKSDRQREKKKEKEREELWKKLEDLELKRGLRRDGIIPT
active: [7] -0.259 | volasertib -0.404 | [13] -0.99
inactive: [1] -0.049 | [2] -0.065 | [3] -0.023 | [4] 0.066 | Nexturastat A 0.003 | vemurafenib 0.027 | [5] 0.07 | [6] 0.03 | givinostat 0.032 | barasertib 0.027 | [8] -0.025 | epoxomicin -0.034 | [9] -0.009 | [10] -0.165 | [11] 0.018 | rosiglitazone 0.099 | [12] -0.048

PC (UniProt P11498)
Sequence of UniProt P11498 (P11498 whole entry, looked up): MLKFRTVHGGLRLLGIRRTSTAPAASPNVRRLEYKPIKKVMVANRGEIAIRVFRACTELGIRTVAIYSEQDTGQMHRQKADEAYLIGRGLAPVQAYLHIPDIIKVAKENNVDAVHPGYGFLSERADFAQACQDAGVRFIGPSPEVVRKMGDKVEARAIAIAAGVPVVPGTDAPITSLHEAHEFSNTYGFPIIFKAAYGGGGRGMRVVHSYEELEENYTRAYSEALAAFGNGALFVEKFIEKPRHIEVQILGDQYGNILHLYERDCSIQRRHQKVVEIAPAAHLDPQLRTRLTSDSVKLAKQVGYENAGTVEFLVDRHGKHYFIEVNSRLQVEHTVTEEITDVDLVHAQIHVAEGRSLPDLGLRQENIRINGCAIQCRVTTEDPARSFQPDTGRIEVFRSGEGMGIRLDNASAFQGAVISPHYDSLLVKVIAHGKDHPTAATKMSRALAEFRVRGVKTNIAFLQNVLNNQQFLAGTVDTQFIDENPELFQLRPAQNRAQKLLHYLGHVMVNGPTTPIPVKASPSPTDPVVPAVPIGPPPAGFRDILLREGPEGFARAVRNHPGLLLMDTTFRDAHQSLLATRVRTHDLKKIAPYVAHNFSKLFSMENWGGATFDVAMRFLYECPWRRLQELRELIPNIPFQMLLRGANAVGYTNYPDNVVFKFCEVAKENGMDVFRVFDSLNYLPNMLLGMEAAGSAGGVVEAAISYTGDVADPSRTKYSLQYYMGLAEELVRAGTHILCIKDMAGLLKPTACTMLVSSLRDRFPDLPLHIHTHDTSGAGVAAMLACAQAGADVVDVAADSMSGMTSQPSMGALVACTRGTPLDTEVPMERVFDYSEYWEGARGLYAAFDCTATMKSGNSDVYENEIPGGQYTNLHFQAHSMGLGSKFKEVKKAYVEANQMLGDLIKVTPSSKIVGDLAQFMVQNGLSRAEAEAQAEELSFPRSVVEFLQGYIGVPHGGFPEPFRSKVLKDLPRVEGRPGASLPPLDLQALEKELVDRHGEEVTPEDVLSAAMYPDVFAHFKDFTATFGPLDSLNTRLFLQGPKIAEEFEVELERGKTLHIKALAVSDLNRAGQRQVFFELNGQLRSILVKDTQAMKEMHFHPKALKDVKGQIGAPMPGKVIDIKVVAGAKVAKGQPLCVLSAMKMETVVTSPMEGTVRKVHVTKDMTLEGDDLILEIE
inactive: [1] 0.07 | [2] -0.103 | [3] 0.038 | [4] 0.012 | Nexturastat A -0.07 | vemurafenib 0 | [5] 0.032 | [6] 0.039 | givinostat 0.022 | barasertib 0.009 | [7] -0.041 | volasertib -0.069 | [8] 0.067 | epoxomicin 0.041 | [9] -0.082 | [10] -0.217 | [11] 0.027 | rosiglitazone 0.084 | [12] -0.128 | [13] 0.03

PSMD6 (UniProt Q15008)
Sequence of UniProt Q15008 (Q15008 whole entry, looked up): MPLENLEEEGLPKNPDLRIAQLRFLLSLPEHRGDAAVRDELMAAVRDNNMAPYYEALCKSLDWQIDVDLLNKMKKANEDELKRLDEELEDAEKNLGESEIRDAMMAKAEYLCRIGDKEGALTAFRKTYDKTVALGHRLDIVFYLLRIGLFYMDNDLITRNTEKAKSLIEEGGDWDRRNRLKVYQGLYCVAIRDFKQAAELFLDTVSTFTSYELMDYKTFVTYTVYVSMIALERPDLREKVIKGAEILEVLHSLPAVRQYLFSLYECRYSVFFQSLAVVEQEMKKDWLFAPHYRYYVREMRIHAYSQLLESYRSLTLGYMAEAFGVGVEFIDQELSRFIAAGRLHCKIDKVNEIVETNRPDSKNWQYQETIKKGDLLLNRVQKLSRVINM
inactive: [1] -0.007 | [2] -0.004 | [3] -0.045 | [4] -0.045 | Nexturastat A 0.108 | vemurafenib -0.055 | [5] -0.014 | [6] 0.01 | givinostat -0.034 | barasertib -0.012 | [7] 0.09 | volasertib 0.18 | [8] 0.01 | epoxomicin -0.247 | [9] -0.009 | [10] 0.063 | [11] -0.023 | rosiglitazone -0.029 | [12] 0.029 | [13] 0.061

PRKCB isoform 2 (UniProt P05771)
inactive: [1] 0.005 | [2] -0.014 | [3] -0.003 | [4] 0.01 | Nexturastat A -0.01 | vemurafenib 0.009 | [5] -0.007 | [6] 0.002 | givinostat 0.001 | barasertib 0.015 | [7] -0.068 | [8] 0.04 | epoxomicin 0.03 | [9] -0.005 | [10] -0.06 | [11] 0.006 | rosiglitazone 0.007 | [12] -0.054 | [13] -0.135
active: volasertib -0.213

PARP1 (UniProt P09874)
active: [6] 0.555 | volasertib -0.57
inactive: [1] 0.116 | [2] -0.149 | [3] 0.071 | [4] 0.107 | Nexturastat A -0.13 | vemurafenib 0.112 | [5] 0.145 | givinostat 0.045 | barasertib 0.122 | [7] -0.233 | [8] 0.162 | epoxomicin 0.1 | [9] -0.088 | [10] 0.302 | rosiglitazone 0.086 | [12] 0.027 | [13] -0.146
